Screens deposited in PubChem by National Center for Advancing Translational Sciences (NCATS).
HPGD block – blocks human HPGD enzyme activity | 150,000 compounds, 4.3% hits | purified HPGD, NADH fluorescence kinetic, PGE2 substrate | P15428 | Potency, µM, most hits filed as inhibitors
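20 nM HPGD preincubated 15 min at room temperature with compound in 50 mM Tris-HCl pH 8, 0.01% Tween 20. Started with 1 mM NAD+ and 30 uM prostaglandin E2; NADH fluorescence (360/450 nm) read 5 times over 30-s intervals, last minus first.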
PNC inhibitor – inhibitors of perinucleolar compartment assembly; PC3M PTB-GFP, PNC prevalence imaging, 16 h; hits give low values; AID 2417; activity change (PNC), negative = inhibition, % at 10 µM; 140,000 compounds, 3.1% hits;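 active means readout at or below -70, meaning at least 70% loss of cells showing the perinucleolar compartment, a nuclear body marking cancer cells; inconclusive means readout between -30 and a set limit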
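PC3M cells stably expressing PTB-GFP, 750–1000 cells/well, treated 16 h at 37 °C with compound (23 nl of library stock), in duplicate. After paraformaldehyde fixation and Hoechst stain, imaged at 20x; PNC prevalence scored by image analysis.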
ALDH1A1 block – blocks purified human ALDH1A1 activity; P00352; Purified ALDH1A1, NADH fluorescence, propionaldehyde substrate; Potency, µM (titrated, usually from 75.3 µM), actives largely listed as inhibitors; 220,000 compounds, 7.3% hits; AID 1030
Target sequence (P00352 whole entry, looked up): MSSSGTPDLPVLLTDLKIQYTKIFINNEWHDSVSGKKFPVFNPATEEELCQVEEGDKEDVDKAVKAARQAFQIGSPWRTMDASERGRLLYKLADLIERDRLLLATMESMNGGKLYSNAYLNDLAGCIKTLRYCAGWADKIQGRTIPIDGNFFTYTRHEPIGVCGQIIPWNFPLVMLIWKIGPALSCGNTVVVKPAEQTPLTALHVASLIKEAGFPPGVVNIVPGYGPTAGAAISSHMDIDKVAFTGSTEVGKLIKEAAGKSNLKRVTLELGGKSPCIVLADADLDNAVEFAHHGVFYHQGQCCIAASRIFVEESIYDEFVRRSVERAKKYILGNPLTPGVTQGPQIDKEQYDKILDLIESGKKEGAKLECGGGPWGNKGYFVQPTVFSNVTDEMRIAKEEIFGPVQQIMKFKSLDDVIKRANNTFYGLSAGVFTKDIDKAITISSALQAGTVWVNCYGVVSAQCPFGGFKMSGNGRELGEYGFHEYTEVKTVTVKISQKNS
A number is an active result; i = inactive; ? = inconclusive; nt = not tested or not shown; [ ] = dose if it differs, or a comment. Shown are actives, neighbours in structure and some others; about 11% of the full set was active somewhere. Unless noted, the call rests on the fitted dose curve; in most records, active means well fitted inhibition curve with a large enough effect (not every such curve was filed as active); inconclusive means small, poorly fitted or top-dose-only effect, or another doubt; inactive means no such curve, though single readings can be large or run the other way.

SMILES	HPGD block	PNC inhibitor	ALDH1A1 block
COCC(=O)N1CCC2(CCN(Cc3ccncc3)CC2)CC1	i	nt	?
Cc1cccc(Nc2ccccc2C(=O)O)c1C	i	i	i
C=CCn1c(-c2sccc2C)n[nH]c1=S	i	i	i
O=C(c1cnc2nc3ccccc3n2c1)c1cc(F)ccc1O	nt	nt	4.47µM
C[C@H](CCC(=O)O)[C@H]1CC[C@@H]2[C@H]3CC[C@H]4C[C@H](O)CC[C@]4(C)[C@@H]3CC[C@@]21C	i	nt	i
CC1CCCN(CC(=O)Nc2cccc([N+](=O)[O-])c2)C1 (configuration not stated)	i	i	?
Cc1ccc(S(=O)(=O)Cn2nnnc2C(C)N2CCN(C(=O)c3ccco3)CC2)cc1 (configuration not stated)	i	i	25µM
CCc1ccc(C(=O)NC(=S)Nc2ccc3c(c2)OCCO3)cc1	i	i	18µM
S=c1[nH]nc(Nc2cccc(Cl)c2)s1	nt	nt	2.5µM
CN(C)S(=O)(=O)c1cccc(NC(=S)Nc2ccc3cn[nH]c3c2)c1	nt	nt	22µM
Cc1ccc(-c2nc3ccsc3c(=O)[nH]2)cc1	nt	nt	i
CCOC(=O)c1c(NC(=O)CN(CC)CC)sc2c1CCC2	i	?	i
c1cncc(-c2cc(NCc3cccs3)ncn2)c1	nt	nt	i
COC(=O)[C@@]1(Cc2ccc(OC)cc2)[C@H]2c3cc(C(=O)N4CCCC4)n(Cc4ccsc4Br)c3C[C@H]2CN1C(=O)c1ccccc1	i	nt	i
COc1cc(C2c3cc4c(cc3C(OC3OC5COC(C)O[C@@H]5C(O)C3O)C3COC(=O)C23)OCO4)cc(OC)c1O (some centres not stated)	i	nt	i
NN(CC(=O)O)CC(=O)O	i	nt	i[13.5 µM]
Cc1ccc(N/N=C/c2c(C)c(C#N)c(=O)n(C)c2O)cc1C	nt	nt	0.794µM
Cc1ccc2nc(C)c3c(c2c1)COC3	i	i	i
NC(=O)N/N=C/c1ccccc1OCC(=O)NCc1ccccc1	i	?	i
O=C(CSc1nc2ccccc2n1Cc1ccccc1)N/N=C/c1ccco1	i	?	i
CC(C)NC(=O)CN1CCC(O)(c2ccccc2)CC1	i	i	i
c1ncc(-c2ccc3c(c2)OCO3)c(NCCc2cnc[nH]2)n1	i	nt	?
COc1ccc(CNc2nc(NCc3ccc(OC)c(OC)c3)n(C(=O)c3cccs3)n2)cc1OC	i	i	i
NS(=O)(=O)c1ccc(NC(=O)CSC2=NC(=O)C(c3ccccc3)C(=O)N2)cc1 (configuration not stated)	nt	i	?
COc1ccc(N2CCN(C(=O)Cn3c(=O)[nH]c4ccccc4c3=O)CC2)cc1	nt	nt	i
SMILES	HPGD block	PNC inhibitor	ALDH1A1 block
Cc1ccc(NC(=O)Cn2ccc([N+](=O)[O-])n2)cc1Cl	nt	nt	i
CC1(C(=O)Oc2ccccc2)Cc2ccccc2C(=O)O1 (configuration not stated)	nt	nt	i
CCc1nnc(NC(=O)CSc2nnc(-c3ccoc3C)n2-c2cccc(C)c2)s1	i	-96	?
Cc1ccc(C)c(Nc2ncccc2C(=O)NCc2cccs2)c1	25.1µM	i	i
CCCc1nc2ccc(NC(=O)c3ccco3)cc2c(=O)n1Cc1ccccc1Cl	i	-100.0	i
CCCC12CN3CCN(CC(C3)/C1=N\NC(=O)c1ccc(C(C)(C)C)cc1)C2	i	i	32µM
O=C1C=C(c2ccccc2)CC(c2cccs2)C1n1cnc([N+](=O)[O-])c1 (configuration not stated)	i	?	?
CC(=O)OCC(OC(C)=O)C(OC(C)=O)C(OC(C)=O)C(=O)Nc1ccccc1 (configuration not stated)	nt	nt	i
CC(Sc1nc(C(C)(C)C)cc(-c2ccccc2)c1C#N)C(=O)Nc1ccccc1 (configuration not stated)	15.8µM	i	25.1µM
NC(=O)C1CCN(c2nc(C3CC3)nc3c2nnn3Cc2ccccc2Cl)CC1	i	i	i
CCS(=O)(=O)Nc1ccc(NC(C)=O)cc1	25.1µM	i	i
N#CC12CCCCC1CC1CCCCC1(C#N)N2Cc1cccnc1 (configuration not stated)	i	-87	i
CCOc1ccc2nc(N(CCN(CC)CC)C(=O)c3cccc([N+](=O)[O-])c3)sc2c1	nt	nt	i
O=C(CSc1nc2ccccc2c(=O)n1CC1CCCCC1)N1CCOCC1	i	i	?
O=c1[nH]c(-c2ccccc2F)nc2c1sc(=S)n2Cc1ccccc1	10µM	i	i
CCN(C(=O)CSc1nnc(-c2ccncc2)n1Cc1ccccc1)C1CCS(=O)(=O)C1 (configuration not stated)	nt	nt	i
CCOc1cc(S(=O)(=O)n2nc(C)cc2C)ccc1Br	nt	nt	i
CCOC(=O)c1c(C)oc2c1c(C(c1ccncc1)N1CCOCC1)c(O)c1ccccc12 (configuration not stated)	i	i	13µM
Cc1cc(N(CCO)CCO)nc(-n2nc(C)cc2C)n1	i	i	11µM
CCCCNS(=O)(=O)c1ccc(NS(=O)(=O)c2c(C)cc(C)cc2C)cc1	i	i	i
Clc1ccc(CSc2ncn[nH]2)cc1	i	i	i
CC(=O)N1CCC2(CCCN(C(c3ccccc3)c3ccccc3)C2)CC1	i	nt	i
COc1ccc(C(=O)/C=C/Nc2cccc(O)c2)cc1	?	i	11µM
N#CCCN(CCC#N)C(=S)NC1CC2C=CC1C2 (configuration not stated)	nt	nt	i
CSC1=NSC2=NC(=O)/C(=C/c3coc4ccccc4c3=O)C(=N)N12	?	i	?
SMILES	HPGD block	PNC inhibitor	ALDH1A1 block
O=C(CN(C(=O)Cn1nnc(-c2cccs2)n1)c1ccc2c(c1)OCCO2)NCc1ccccc1	i	i	?
Fc1ccc(NC(=S)NC2CCN(Cc3ccccc3)CC2)cc1	nt	nt	14.1µM
CCN(CC)S(=O)(=O)c1ccc(C(=O)NCCN(C)C)cc1	nt	nt	i
S=C(Nc1ccc(Cl)cc1Cl)N1CCCCC1	i	?	i
O=C(NCCCn1ccnc1)Nc1ccc(Cl)c(Cl)c1	i	i	i
Cc1ccc(N2CCN(C(=S)c3ccc(-c4cccc([N+](=O)[O-])c4)o3)CC2)cc1	nt	nt	3.2µM
O=C(COc1ccccc1-c1ccccc1)NCc1ccco1	nt	nt	7.08µM
COc1ccc(-c2cc(-c3nnc(COC(=O)c4ccncc4)o3)c3ccccc3n2)cc1OC	nt	nt	i
CCNC(=S)N1CCCC(C(N)=O)C1 (configuration not stated)	nt	nt	i
Cc1cccc(C(=O)NN2S(=O)(=O)c3ccccc3S2(=O)=O)c1	nt	nt	i
CC1(C)Cc2c(C#N)c(SCC(=O)c3ccccc3)nc(N3CCOCC3)c2CO1	?	?	i
COC(=O)/C=C1\SC(N)=NC1=O	nt	nt	i
COc1ccc(NC(=O)c2sc(SCc3ccccc3)nc2N)cc1	?	?	12.6µM
CCCCC1=CC2=C(c3ccco3)C(=O)C(C)(OC(=O)c3ccc(OC)cc3)C(=O)C2=CN1Cc1ccc2c(c1)OCO2 (configuration not stated)	i	nt	3.5µM
CC1CCCCN1CC(=O)Nc1ccc(Oc2ccccc2)cc1 (configuration not stated)	?	i	i
CCOC(=O)C1=C(c2ccccc2)c2cc(OC)ccc2OC1C(=O)OCC (configuration not stated)	i	nt	?
CC(=O)NCc1ccc(C(=O)CCl)s1	nt	nt	0.14µM
NC(N)=NCCC[C@H](N)C(=O)O	i	nt	i
CCNc1nc(N)nc(Oc2ccc(OCCOc3ccc(Cl)cc3Cl)nn2)n1	1µM	?	i
COC(=O)c1cc(NC(=O)c2ccc(OC)cc2)c(=O)oc1C	nt	nt	i
CCN(CC)c1ccc(-n2c(C)c(C(C)=O)c(C(C)=O)c2C)cc1	i	i	?
O=C(COC(=O)CCC(=O)c1cccs1)Nc1ccccc1[N+](=O)[O-]	nt	nt	i
CCC(C)Sc1nc2c(c(=O)[nH]c(=O)n2C)n1Cc1ccccc1Cl (configuration not stated)	i	i	1.3µM
COc1ccc(NC(=O)C2=C(C)Nc3nc(CCCO)nn3C2c2ccc(OC)c(OC)c2)cc1 (configuration not stated)	nt	nt	i
